# Reference: PubChem BioAssay AID1578 (Sanford-Burnham Center for Chemical Genomics, 2009)
# Hit rate of the full screen: of about 290,000 compounds, about 3,000 (1%) were called active. The full list was thinned out, with actives kept by preference. Values without a mark were called inactive. Rule as the data show it: active = inhibition mostly above about 36% (no sharp cut-off); inactive = mostly below about 34%.
# Assay: inhibition of NOD1-driven NF-kB reporter – cell-based, luminescence, uHTS, primary screen (AID 1578);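 also: HEK-293T reporter cells stimulated with the NOD1 agonist gamma-tri-DAP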
# Details: NOD1-driven NF-kB luciferase reporter cells, at 4 µM, hits give high values
row,Structure (SMILES),inhibition
1,COc1ccc(-c2nn(CC(=O)Nc3ccc(Cl)c(Cl)c3)c(=O)c3ccccc23)cc1,15.6%
2,CSc1ccccc1C(=O)Nc1ccc2c(c1)CCC2,-1%
3,N#C/C(=C\c1ccncc1)c1nc2c(s1)CCCC2,-9.5%
4,O=C(O)c1cc(C(F)(F)F)nc2c(C(F)(F)F)cccc12,-18.1%
5,CCN(CC)c1nc(N)nc(N(c2ccccc2)c2ccccc2)n1,13.6%
6,Cc1ccc(-n2[nH]c(=O)c(-c3ccccn3)c2C)cc1,65.1% (active)
7,O=C(NCc1ccccc1OC(F)(F)F)C1CCC(=O)N(Cc2ccccn2)C1 (stereo unspecified),-8%
8,Cc1ccc(CSc2nn3c(=O)c(C)nnc3s2)cc1,-32.1%
9,C/C(=C\c1ccccc1)C(=O)Nc1cc(C)on1,-6.1%
10,CCn1cc(C(=O)OCC(=O)c2cc(C)n(-c3cccc(C(F)(F)F)c3)c2C)c(=O)c2ccc(C)nc21,62.7% (active)
11,CC(C)=NOc1cc(NC(=O)CCl)cc([N+](=O)[O-])c1,89.5% (active)
12,COC(=O)c1ccc(NC(=O)CCN2C(=O)CSC2=O)cc1,-44.1%
13,Nc1cc(-c2ccc(Br)cc2)nn1Cc1ccccc1,46.7% (active)
14,CN=c1scc(-c2ccccc2F)n1/N=C/c1ccc[nH]1,101% (active)
15,Cc1ccc(NC(=O)Nc2cnc3ccccc3c2)cc1,-44.8%
16,Cc1nn(C)c(Cl)c1NC(=O)OCc1ccc(Cl)cc1Cl,68.3% (active)
17,Oc1ccc(NC(=S)N=Nc2c(O)[nH]c3ccccc23)cc1,-25.5%
18,CC(Cl)C(=O)Nc1ncc(C(F)(F)F)cc1Cl (stereo unspecified),-12%
19,CCOC(=O)c1c(C)[n+]([O-])c2ccc3c(non3O)c12,-24.8%
20,O=[N+]([O-])c1cc(C(F)(F)F)ccc1Sc1ccccn1,-1.5%
21,CCn1cc(C(=O)O)c(=O)c2cc(F)c(N3CCN(C(=S)NC(=O)c4ccccc4Br)CC3)cc21,-0.8%
22,Cc1ccc2[nH]c3c(c2c1)CCCC3NCCO (stereo unspecified),-12.6%
23,COc1ccc(NC(=O)N2CCC(O)(c3cccnc3)CC2)c(OC)c1,15.9%
24,Cc1cc(Cl)c(S(=O)(=O)Nc2cc(S(=O)(=O)N3CCOCC3)ccc2F)cc1OCC(N)=O,-11.8%

row,Structure (SMILES),inhibition
1,CCOC(=O)N1CCN(C(=O)c2ccc3c(c2)sc2nc(-c4ccc(OC)cc4)cn23)CC1,-15.5%
2,Cc1ccc2[nH]cc(C(=O)CCl)c2c1,107% (active)
3,O=C(NCc1ccc(F)cc1)N1CCN(S(=O)(=O)c2ccccc2F)CC1,-20.3%
4,COCCn1c(C)cc(C(=O)CSc2nc(C)c(C)c(C)n2)c1C,-5.4%
5,Cn1c(/C=C/c2ccccc2)nc2ccccc2c1=O,-12.9%
6,Cn1cc(CNCc2ccc(OC(F)(F)F)cc2)c(-c2ccc3c(c2)OCCO3)n1,75.4% (active)
7,Nc1[nH]c(N=NC(=O)c2ccc(Cl)cc2)c2ccccc12,-25.6%
8,CCC(C(=O)NC1CCCC1)N(C(=O)Cn1nnc(-c2ccc(OC)c(OC)c2)n1)c1cccc(O)c1 (stereo unspecified),-30.7%
9,O=C(COc1cccc(Cl)c1)Nc1nc(-c2ccc(S(=O)(=O)N3CCOCC3)cc2)cs1,53.1%
10,COc1ccc(-n2c(-c3ccc(Br)cc3)c[n+]3c2CCc2ccccc2-3)cc1,13.3%
11,COc1ccc2c(c1)sc1nc(=O)ccn12,-3.3%
12,COc1ccc(-n2cc(CNC3CCC(O)CC3)c(-c3cccc(F)c3)n2)cc1 (stereo unspecified),51.1% (active)
13,C/C(=N\NC(=S)NCc1ccccc1)c1ccc2ccccc2c1OC(F)F,48.2% (active)
14,Cc1cc(Cl)ccc1C(=O)C1CCCN(C(=O)c2cscn2)C1 (stereo unspecified),-13.1%
15,Nc1ccc(S(=O)(=O)c2ccc(Cl)cc2)cc1,4%
16,C#CC(=O)N(c1cc(OC)ccc1OC)C(C(=O)NC1CCCC1)c1cccs1 (stereo unspecified),-17.4%
17,O=C(CNS(=O)(=O)c1cccc2nsnc12)NCc1ccc(Cl)cc1,47.4% (active)
18,CC1CCc2nc(NC(=O)c3ccco3)sc2C1 (stereo unspecified),42.5% (active)
19,CSc1cccc(NC(=O)CCn2c(=O)c3cccn3c3cccnc32)c1,-16.4%
20,Cc1cc(C(=O)NC2CCCc3c2cnn3-c2cccc(C)c2C)no1 (stereo unspecified),11.2%
21,CC(C)C[C@H](NC(=O)OC(C)(C)C)c1n[nH]c(=S)n1N,-16.1%
22,Cc1nnc(SCC(=O)NC2CC2)s1,-18.8%
23,CCCCS(=O)(=O)C1CCS(=O)(=O)C1 (stereo unspecified),-31.7%
24,Cc1cc(OCCCn2ccnc2)cc(C)c1Cl,7.6%

row,Structure (SMILES),inhibition
1,COc1ccc(/C=N/c2nc3ccccc3n2C)cc1OC,-12.1%
2,CCOC(=O)c1c(C)[nH]c(C)c1C(=O)CSc1nc2ccccc2c(=O)n1-c1ccc(F)cc1,-19.8%
3,N#C/C(=C\C=C\c1ccccc1)C(=O)NCc1cccnc1,68.7% (active)
4,CCOC(=O)c1c(C)[nH]c(C)c1-c1ccccc1OC,13.9%
5,CC(C)(Oc1ccc(Cl)cc1)C(=O)Nc1ccc2oc(=O)ccc2c1,-7.5%
6,Cc1ccc(NC(=O)c2ccoc2C)cc1C,112% (active)
7,CCc1ccc(OCC(=O)N/N=C(\C)c2ccccc2OC(F)F)cc1,-2.9%
8,O=C(O)c1ccc(S(=O)(=O)c2ccc3c(c2)C(=O)N(c2ccc(O)cc2)C3=O)cc1,-1.2%
9,O=C(O)c1ccc(Cl)cc1NC(=O)C1CCCO1 (stereo unspecified),-22%
10,Cc1ccc(CNC(=O)CCS(=O)(=O)c2cc3c(cc2Cl)NC(=O)CO3)cc1,-6.8%
11,c1cncc(-c2nnc3sc(C4CCCCC4)nn23)c1,-14.1%
12,Cc1ccc(-n2c(C)n[nH]c2=S)cc1C,3.4%
13,COc1ccc2[nH]cc(/C=N/NS(=O)(=O)c3ccc(C)cc3)c2c1,44% (active)
14,COc1cccc(C(=O)N2CCC(n3nccc3NC(=O)CCOc3ccccc3)CC2)c1,-25.4%
15,O=C1COc2ccc(S(=O)(=O)NCc3ccccc3)cc2N1,-13.7%
16,CSC1=C(C#N)C(=O)NC(c2ccccc2O)S1 (stereo unspecified),-3.8%
17,Oc1ccc(Cl)cc1C=Nc1ccc2c3c(cccc13)CC2,38.7%
18,Cc1ccnc(NC(=O)/C=C/c2ccccc2[N+](=O)[O-])c1,-40.4%
19,CCCc1nc(SCC(=O)N2CCN(c3ccccc3)CC2)c2c(=O)n(C)c(=O)n(C)c2n1,9%
20,Cc1ccc(S(=O)(=O)Cc2ccc(C(=O)N3CCN(c4cccc(C)c4C)CC3)o2)cc1,27.1%
21,Cc1ccc2c(c1)c1c3n2CCN(C(=O)CCl)C3CCC1 (stereo unspecified),52.3%
22,C=CC[n+]1c(-c2ccc(C)cc2)csc1Nc1c(C)n(C)n(-c2ccccc2)c1=O,8.4%
23,c1ccc(C2[C@H]3CN(Cc4cccnc4)[C@H](c4ccccc4)C34CC2(c2ccccc2)C4)cc1 (stereo partly specified),-5.1%
24,O=C(Nc1ccc(N2CCOCC2)cc1)C1CC(=O)N(c2ccccc2)C1 (stereo unspecified),-35.3%

row,Structure (SMILES),inhibition
1,Cc1cc(C)cc(C(=O)N2CCN=C2SCc2ccc([N+](=O)[O-])cc2)c1,41%
2,c1ccc(-c2nnsc2Sc2ccccn2)cc1,-52.7%
3,CCCn1c(SCC(=O)c2ccc3c(c2)OCCO3)nc2c1c(=O)n(C)c(=O)n2C,-19.8%
4,Cc1nn(C)c(Oc2ccccc2)c1CCNS(=O)(=O)c1ccccc1,14.8%
5,CCOC(=O)Cc1c(C)nc2c(-c3cccc(Br)c3)c[nH]n2c1=O,69.7% (active)
6,COc1ccc(N=N/C(=C\O)C(=O)c2cccs2)cc1,41.3% (active)
7,CCn1c(=O)n(CC)c2cc(N3CCCC3)c(NC(=O)c3c(F)cccc3F)cc21,-5.8%
8,CCN(c1ccccc1)S(=O)(=O)c1cccc(C(=O)N2CCN(S(=O)(=O)c3ccccc3)CC2)c1,-20.1%
9,COCCNC(=O)c1ccc(C)c(NC(=O)C2=C(C)OCCS2)c1,-9.9%
10,CCC(=O)Nc1c2c(nn1-c1ccc(OC)cc1)CSC2,-5.8%
11,Fc1ccc(OCc2nn[nH]n2)c(F)c1,-9.1%
12,c1ccc(Nc2ccnc(Nc3ccccc3)n2)cc1,8.8%
13,Cn1c(Sc2ccccc2Cl)c(C=O)c2ccccc21,41.9%
14,COc1ccc(CCNc2oc(Cc3ccccc3)nc2C#N)cc1OC,25.6%
15,C=CCn1c(COc2ccccc2)nnc1SCC(=O)N/N=C/c1cc(Cl)ccc1O,39.9% (active)
16,Cc1cccc(C(=O)N2CCN=C2SCc2ccc([N+](=O)[O-])cc2)c1,41.9% (active)
17,CS(=O)(=O)c1ccc(Cl)c(NC(=O)Cc2c(Cl)cccc2Cl)c1,19.7%
18,COc1ccccc1Nc1ncnc2sccc12,-5.2%
19,O=c1cnc2ccccc2n1Cc1ccccc1C(F)(F)F,-40.7%
20,O=C(N/N=C/c1ccc([N+](=O)[O-])cc1)c1[nH]ncc1Br,-5%
21,COc1cccc(COc2ccccc2C2Nc3ccc(Br)cc3C(=O)N2NC(=O)c2ccncc2)c1 (stereo unspecified),9.7%
22,CC(CCc1ccccc1)NC(=S)NC(=O)c1ccco1 (stereo unspecified),-37%
23,C=CCc1cccc(/C=N/NC(=O)C(C)Nc2ccc(C)cc2)c1O (stereo unspecified),30.7%
24,Cc1ccc(S(=O)(=O)NC(C)(C)CSc2nnc(N)s2)cc1,-25.5%
